Screening results (PubChem)
PI4K2A inh – qHTS for small molecular inhibitors of PI4K2A. Phosphatidylinositol 4-kinase type 2-alpha (Homo sapiens), Q9BTU6. purified PI4K2A, ADP-Glo luminescence, 1 h; hits give low values. activity change, negative = inhibition, % at 76.9 µM. 0.13% of 420,000 active; in the data active = activity change below about -50%; inconclusive = mostly about -30% to -49%;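 note: -100% = wells without enzyme as full effect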
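ADP-Glo luminescence measured ADP generated by PI4K2A enzyme (4 ug/mL before mixing) with 1.2 mM PI substrate (pre-mix) and 300 microM ATP (pre-mix). Tris pH7.5 buffer with MgCl2, Triton X-100; 1 h reaction at ambient temperature.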
RGS4 inhibitor – Inhibitors of Regulator of G Protein Signaling (RGS) 4: qHTS | Regulator of G-protein signaling 4 (Homo sapiens), P49798 | Transcreener GDP fluorescence polarization, RGS4-accelerated GTP hydrolysis | Potency, µM (doses to about 114 µM), for inactives: at the top dose activity change, negative = inhibition, most hits filed as inhibitors | 0.039% of 390,000 active; active = well fitted inhibition curve with a large enough effect; inconclusive = small, poorly fitted or top-dose-only effect; inactive = no such curve, though single readings can be large or run the other way; note: potency is the fitted concentration of half-maximal effect; % is set by controls: 0 for no effect and ±100 for the full control effect; nearly all actives have a fitted effect of over 75% in size
Target sequence (P49798 whole entry, looked up): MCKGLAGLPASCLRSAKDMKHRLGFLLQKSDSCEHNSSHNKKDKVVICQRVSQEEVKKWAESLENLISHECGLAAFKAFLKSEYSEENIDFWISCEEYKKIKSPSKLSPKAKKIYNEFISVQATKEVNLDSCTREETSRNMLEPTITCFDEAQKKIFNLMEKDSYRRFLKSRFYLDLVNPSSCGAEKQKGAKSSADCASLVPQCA
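MLSMR compounds (23 nl, pin-transferred) preincubated 10 min at room temperature with a 500nM (2x) first reagent, then RGS4 at 900nM (2x) plus Transcreener GDP mix added; fluorescence polarization (620/688 nm) read before and after 90 min at 30 °C.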
D3 antag – qHTS of D3 Dopamine Receptor Antagonist: qHTS; D3R cells, DiscoveRx beta-arrestin luminescence, antagonist mode; hits give low values; AID 652054, 2013; max response, negative = inhibition, %; 2.5% of 360,000 active; D(3) dopamine receptor (Homo sapiens), P35462; in the data active = max response below about -50%; inconclusive = no clear call, values can overlap the other calls; note: % is set by controls: 0 for no effect and ±100 for the full control effect
Target sequence (P35462 whole entry, looked up): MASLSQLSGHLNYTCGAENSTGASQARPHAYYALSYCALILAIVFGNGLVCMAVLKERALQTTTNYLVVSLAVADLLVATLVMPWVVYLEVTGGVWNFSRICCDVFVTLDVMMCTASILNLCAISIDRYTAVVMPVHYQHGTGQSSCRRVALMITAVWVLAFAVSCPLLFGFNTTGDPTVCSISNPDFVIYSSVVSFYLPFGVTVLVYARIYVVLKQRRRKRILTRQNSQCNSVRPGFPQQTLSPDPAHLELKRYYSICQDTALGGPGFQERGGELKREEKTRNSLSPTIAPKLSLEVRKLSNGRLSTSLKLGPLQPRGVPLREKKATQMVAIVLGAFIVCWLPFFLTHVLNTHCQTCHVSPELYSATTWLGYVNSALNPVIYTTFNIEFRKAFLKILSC
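Cells plated overnight at 1500 cells/well, then exposed to library compounds with dopamine controls for 90 minutes at 37 degrees C. DiscoveRx reagent added for 30–60 minutes at room temperature; luminescence read, quantitative HTS format.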
LDHA inh – qHTS assay for inhibitors of human lactate dehydrogenase | L-lactate dehydrogenase A chain (Homo sapiens), P00338 | activity change, % (values are at about 110 or 230 µM) | 0.15% of 480,000 active | purified LDHA, NADH/diaphorase-resazurin fluorescence; hits give low values; in the data active = activity change below about -30%; inconclusive = mostly about -25% to -30%;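 note: plate controls were DMSO wells for no effect and wells without enzyme for full effect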
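Remaining NADH was detected by diaphorase (0.133 mg/mL) converting 37 µM resazurin to fluorescent resorufin, read at 0 and 20 minutes. The preceding 5-minute room-temperature reaction used 2 nM LDHA, 0.2 mM sodium pyruvate and 0.06 mM NADH at pH 7.4.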
DRD3 agonist – qHTS of D3 Dopamine Receptor Agonist: qHTS | 0.58% of 410,000 active | D(3) dopamine receptor (Homo sapiens), P35462 | D3R DiscoveRx beta-arrestin cells, luminescence, 90 min | max activation, %; in the data active = max activation above about 30%; note: 0% is about no effect
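Agonist-mode cell screen: cells plated at 1500/well and incubated overnight at 37 °C, then exposed to library compounds for 90 min at 37 °C. Detection reagent was added for 30–60 min at room temperature, and luminescence was read.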
Akt phos inh – HTS Assay for Inhibitors of Akt Phophorylation: Primary Screen; 0.32% of 360,000 active; activity change, % for hits at 50 µM; Neuro2A IGF-stimulated pAkt S473 HTRF, 20 min; hits give low values; in the data active = activity change below about -80%; inconclusive = mostly about -51% to -80%; note: % is set by controls: 0 for no effect and ±100 for the full control effect
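Neuro2A cells (4,500/well, DMEM with 0.5% FBS) were treated with compound at a single 50 µM final concentration, stimulated with 6 nM IGF for 20 min at 37 °C, and lysed. Phospho-Akt Ser473 was read by HTRF as 665/615 ratio ×10^4.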
* hit, by the source's call; [ ] = remark or other dose. Hits are enriched below; roughly 2.8% of the tested compounds scored in any of these assays.

For COc1cccc(C(=O)NCC2OCCc3ccccc32)c1 (stereo not drawn) the results were PI4K2A inh 0, RGS4 inhibitor 20%, LDHA inh -7 and DRD3 agonist -8.
`Cc1ccc2nc(/C(C#N)=C\c3ccc(N4CCCCC4)c([N+](=O)[O-])c3)[nH]c2c1` gave PI4K2A inh -2, RGS4 inhibitor 30%, D3 antag -70*, LDHA inh -3, DRD3 agonist -36 and Akt phos inh inactive.
For CC(=O)N(CCCN(C)C)Cc1ccccn1 the results were PI4K2A inh -1, RGS4 inhibitor 6%, D3 antag 0, LDHA inh -9, DRD3 agonist 44* and Akt phos inh inactive.
`O=C(Nc1nc(-c2ccc(Cl)s2)cs1)C1CC1` gave LDHA inh -34*.
For COC(=O)c1ccc(NC(=O)N2CCOCC2)cc1 the results were PI4K2A inh 3, RGS4 inhibitor 1%, D3 antag -10, LDHA inh 1, DRD3 agonist -2 and Akt phos inh -121%*.
`Oc1ccccc1N=Nc1nc(-c2ccccc2)c(-c2ccccc2)[nH]1` gave PI4K2A inh -2, RGS4 inhibitor 3%, D3 antag -72*, LDHA inh -2, DRD3 agonist -37 and Akt phos inh inactive.
Cc1sc2nc(NCC(C)O)n3nc(-c4ccco4)nc3c2c1C (stereo not drawn) was read as LDHA inh 9.
O=C1c2cccc3cccc(c23)C(=O)N1CC1CCN(CC(O)COc2ccc3ccccc3c2)CC1 (stereo not drawn) was read as PI4K2A inh 5, RGS4 inhibitor -18%[56.9 µM], D3 antag inconclusive, LDHA inh 1, DRD3 agonist -16 and Akt phos inh inactive.
For COc1ccc([C@H]2CC(=O)C=C(c3cccc(CO)c3)C2)cc1OC the results were PI4K2A inh 2, RGS4 inhibitor -6%, D3 antag 31, LDHA inh 0, DRD3 agonist 8 and Akt phos inh inactive.
Cc1noc(C)c1COc1ccc(C(=O)O)cc1 was read as PI4K2A inh 1, RGS4 inhibitor 4%, D3 antag -16, LDHA inh 0, DRD3 agonist 33* and Akt phos inh inactive.
O=C(COC(=O)Cc1cccc2ccccc12)Nc1ccccc1 was read as LDHA inh -5.
CC1Sc2ccccc2N(CC(=O)N(C(C)C)C(C)C)C1=O (stereo not drawn) was read as PI4K2A inh 0, RGS4 inhibitor 5%, D3 antag -70*, LDHA inh -9, DRD3 agonist -3 and Akt phos inh inactive.
`CCC(C)NC(=O)[C@@H](NC(=O)N1CCn2c1nc1ccccc12)C(C)C` (stereo partly drawn) gave LDHA inh -2.
`COc1cc2c(cc1NC(=O)c1cc(-c3ccncc3)nc3ccccc13)oc1ccccc12` gave PI4K2A inh 2, RGS4 inhibitor -34%, D3 antag 7, LDHA inh -6, DRD3 agonist 7 and Akt phos inh inactive.
For CCOC(=O)C(CC)Oc1ccc2c(=O)c(Oc3ccccc3Br)coc2c1 (stereo not drawn) the results were LDHA inh -31*.
COc1cc(C(=O)NCc2ccncc2)cc(OC)c1OC was read as PI4K2A inh 1, RGS4 inhibitor 13%, D3 antag 4, LDHA inh -8, DRD3 agonist 5 and Akt phos inh inactive.
Screening CN(CC(=O)NC(=O)NCc1ccccc1)CC(=O)Nc1cccc(F)c1 returned LDHA inh -3.
CC1CCN(CC(=O)N2c3ccccc3CC2C)CC1 (stereo not drawn) was read as PI4K2A inh -2, RGS4 inhibitor -14%, D3 antag -25, LDHA inh -7, DRD3 agonist -7 and Akt phos inh inactive.
For C=CCc1ccc(OCCCOc2ccc(C)cc2OC)c(OC)c1 the results were PI4K2A inh 0, RGS4 inhibitor 4%[11.4 µM], D3 antag 15, LDHA inh 4, DRD3 agonist 3 and Akt phos inh inactive.
Screening COc1ccc(NC(=O)Cc2coc3cc(C)c(C)cc23)cc1Cl returned LDHA inh 0.
Screening COc1ccc(OCC(=O)Nc2ccc(C(=O)Nc3ccccc3C(=O)O)cc2)cc1 returned PI4K2A inh 2, RGS4 inhibitor -41%, D3 antag 79, LDHA inh -10, DRD3 agonist 3 and Akt phos inh inactive.
`CC1Cc2ccccc2N1C(=O)CSc1nnc2c(n1)[nH]c1ccc(F)cc12` (stereo not drawn) gave PI4K2A inh -3, RGS4 inhibitor -17%, D3 antag -68*, LDHA inh -5, DRD3 agonist -3 and Akt phos inh inactive.
`COc1ccc2cc(C(=O)Nc3ccc(Cl)cc3)sc(=O)c2c1OC` gave PI4K2A inh 3, RGS4 inhibitor -8%, D3 antag -69*, LDHA inh -12, DRD3 agonist -29 and Akt phos inh inactive.
Screening Cc1ccc(SCC(=O)NNC(=O)c2ccccc2)cc1C returned PI4K2A inh 8, RGS4 inhibitor 19%, D3 antag -70*, LDHA inh -3, DRD3 agonist -16 and Akt phos inh inactive.
Cc1cccc(NC(=O)Nc2c[nH]c(=O)[nH]c2=O)c1C was read as LDHA inh 0.
For N#Cc1nc(-c2ccccc2)oc1N1CCN(c2ccccc2)CC1 the results were LDHA inh -2.
C[C@H](CO)N1C[C@H](C)[C@@H](CN(C)C(=O)Nc2ccc(C(F)(F)F)cc2)Oc2c(NC(=O)Nc3ccccc3)cccc2C1=O was read as PI4K2A inh -3, RGS4 inhibitor -9%, D3 antag 8, LDHA inh 3, DRD3 agonist 0 and Akt phos inh inactive.
`Cc1ccc(CC(=O)NCCN2CCOCC2)cc1` gave PI4K2A inh -6, RGS4 inhibitor 18%, D3 antag -8, LDHA inh -4, DRD3 agonist 58* and Akt phos inh inactive.
